Measured values published in the supplement of paper PMC8726507.
Unmarked numbers belong to inactive results.

system: Plasmodium falciparum NF54-HGL (transmission to Anopheles stephensi); test: percentage of barcode signal found in uninfected mosquitoes (transmission-blocking activity); higher = stronger blocking of transmission to mosquito, active = 80 or more; conditions: 10 µM; gametocyte preincubation time 24 h; readout time post-feed 8 days
Procedure: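 The mixture was fed to Anopheles stephensi in 96-well plates as blood meals tagged with DNA-barcoded Asaia bacteria. Eight days later, mosquitoes were classed infected or uninfected by luminescence (mean + 5 SD of unfed controls). Barcodes were quantified by Luminex MagPlex-TAG in the pooled uninfected and infected Asaia cultures, background-corrected, and the score is % of barcode signal in uninfected mosquitoes = 100*Iu/(Iu+Ii).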

Structure (SMILES)	percentage of barcode signal found in uninfected mosquitoes [%]
CC(C)C(NC(=O)Cc1cccc2ccccc12)C(=O)Nc1cccc(C#N)c1 (stereo not drawn)	53.4
CCCn1nnc(NC(=O)COc2ccc(C3CCCCC3)cc2)n1	3.33
COc1ccc(-c2cc(NC(=O)c3ccc(F)cc3Cl)ccc2OC)cc1	-1.77
O=C(C1CCCCC1)N1CC(=O)N2CCc3ccccc3C2C1 (stereo not drawn)	51.6
Cc1ccc2c(c1C)NC(=O)C21NN=C(c2ccccc2)S1 (stereo not drawn)	77
O=C(Cn1ccnc1[N+](=O)[O-])NCc1ccccc1	70
CS(=O)(=O)c1ccc(C(=O)N(CC2CCCO2)c2nc3ccccc3s2)cc1[N+](=O)[O-] (stereo not drawn)	63.1
Brc1c(-c2ccc3c(c2)OCO3)nc2ncccn12	6.02
CCOc1ccc2cc(-c3nn(C(C)(C)C)c(N)c3C(N)=O)cnc2c1	71.5
CNc1nnc(Sc2cnn(-c3ccccc3)c(=O)c2Cl)s1	76.3
COc1ccc(C2=NN(C3CCCCCC3)C(=O)C2(C)C)cc1OCCCCOc1ccc(-c2nn[nH]n2)cc1	7.2
COc1nc2ccc(Br)cc2cc1[C@@H](c1ccccc1)[C@@](O)(CCN(C)C)c1cccc2ccccc12	-3.2
N=C(N)c1ccc(OCCCCCOc2ccc(C(=N)N)cc2)cc1	77.2
CCCCc1ccc(NC(=O)Nc2ccc(O[C@H]3CCCC[C@@H]3N(C)c3ccccc3)c(F)c2)cc1	28.1
CC(=O)Nc1ccc(NC(=O)c2cc(-c3cc(Cl)ccc3O)[nH]n2)cc1	27.4
C[C@H]1c2cccc(O)c2C(=O)C2=C(O)[C@]3(O)C(=O)C(C(N)=O)=C(O)[C@@H](N(C)C)[C@@H]3[C@@H](O)[C@@H]21	41.2
O=C(Nc1nc(-c2ccccn2)cs1)C1CC1c1ccccc1F (stereo not drawn)	53.8
COc1cc2ncnc(NC3CCN(Cc4ccccc4)CC3)c2cc1OC	31
O=C(Nc1ccc(F)c(-c2nc3cc(-c4ccccc4)cnc3[nH]2)c1)N1CCCC1	35.5

same assay, conditions: 20 µM; gametocyte preincubation time 24 h; readout time post-feed 8 days

Structure (SMILES)	percentage of barcode signal found in uninfected mosquitoes
C[C@H](C(N)=O)N1CCCC[C@@H]1c1ccc(OCc2cccc(F)c2)cc1	17.3%
CC1=Nc2ccc(Cl)cc2C(c2ccccc2)N1CCNC(=O)CN(C)C (stereo not drawn)	71.2%
c1ccc(C[C@@H]2CN(c3nccc(Oc4ccc(-n5ccnc5)cc4)n3)CCN2)cc1	35.3%
FC(F)(F)c1cccc(-c2nc3c(NCc4ccncc4)nccc3[nH]2)c1	2.48%
COc1cc(CN2CCC3(C=Cc4ccccc43)CC2)cc2c1OCO2	0.609%
NCC(c1cccs1)S(=O)(=O)c1ccccc1 (stereo not drawn)	17.5%
CC(C(=O)N1CCCC1)N1CCN(S(=O)(=O)c2ccc(C(C)(C)C)cc2)CC1 (stereo not drawn)	0.922%
CC(C)(C)CN1C(=O)C(c2ccccc2)(c2ccccc2)N=C1N	13.8%
Cc1ccc(-c2nc(CN(Cc3ccccn3)C(C)C)cs2)o1	81.4% (active)
COc1cccc(-c2nc3c(N4CCCC4)cccc3n2CC2CCCN2)n1 (stereo not drawn)	68%
CCCCCCCCCCCCCCCCOP(=O)([O-])OCC[N+](C)(C)C	-0.352%
Cc1cc(C)n(-c2ccc(NC(=O)C3CCN(Cc4cnc(C)s4)CC3)cc2)n1	1.19%
C[C@H]1COc2c(N3CCN(C)CC3)c(F)cc3c(=O)c(C(=O)O)cn1c23	-1.12%
CCCn1c(NC(=O)c2ccc3ccccc3n2)nc2ccccc21	56.6%
Cc1cc(NCCc2ccccc2)nc(NC(=N)Nc2ccc(Cl)cc2)n1	75.8%
CCOC(=O)c1c(NC(=O)c2c(F)c(F)c(F)c(F)c2F)sc(C(N)=O)c1C	60.8%
O=[N+]([O-])c1cn2c(n1)OC[C@@H](OCc1ccc(OC(F)(F)F)cc1)C2	17%
c1ccc(Oc2ccc(-c3cc(N4CCNCC4)[nH]n3)cc2)cc1	27.2%
O=C(CN1CCOCC1)Nc1ccc2ncnc(Nc3ccc(OCc4cccc(F)c4)c(Cl)c3)c2c1	1.6%
